Sampled rows, rich in hits. Any-hit rate of the full collection: about 4%.
Arbovirus inh – antivirals against arbovirus infection, primary screen, cell-based, full library, 10K replicate subset | arbovirus infection cell-based antiviral screen | inhibition, % at 10 µM | hit rate 0.37% among 200,000 | AID 1251, 2008; in the data active = inhibition above about 30%
Cl transport mod – KCC2 cotransporter modulators, thallium flux, primary screen, cell-based, HEK293 KCC2, FluoZin-2 fluorescence, MLSMR; Solute carrier family 12 member 5 (Homo sapiens), Q9H2X9; KCC2 cells, thallium flux FluoZin-2 fluorescence; B-score of Tl+ flux slope (higher = more flux/activation; lower = inhibition) at 10 µM; hit rate 2.2% among 190,000;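 active = thallium flux slope and its plate-corrected score both differing from the plate sample mean at a set confidence after two filtering rounds, in either direction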;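 note: slope of fluorescence scaled to starting intensity during 10 to 20 s after thallium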
HSV augment – enhancers of HSV replication in host cells, fold increase, host cell viability; HSV replication augmentation in cells; maximum fold increase; hit rate 0.005% among 220,000; in the data active = maximum fold increase above about 1.5; inconclusive = no clear call, values can overlap the other calls; tested in PC3 cells
Measles CPE – compounds protecting cells from measles virus cytopathic effect, primary screen, measles RdRp inhibitor project, single point, MLSMR library, absorbance; Measles virus-infected cells, CPE protection; hit rate 1.5% among 140,000; AID 841, 2007; protection (pct of control), % at 4 µM; in the data active = protection mostly above about 24%, no sharp cut-off; inactive = mostly below about 26%
ROMK mod – ROMK potassium channel modulators, primary screen, cell-based, thallium flux, MLSMR library; Tet-inducible ROMK, thallium flux fluorescence; actives lie on both sides; AID 1918, 2009; ATP-sensitive inward rectifier potassium channel 1 (Homo sapiens), P48048; B-score at 10 µM; hit rate 2% among 130,000;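 active = signal ratio slope over the read window, or its plate-corrected B-score, at least 3 SD from the plate mean, either direction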;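 note: B-score of the F/F0 ratio slope over 7 to 12 s after thallium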
Target sequence (P48048 whole entry, looked up): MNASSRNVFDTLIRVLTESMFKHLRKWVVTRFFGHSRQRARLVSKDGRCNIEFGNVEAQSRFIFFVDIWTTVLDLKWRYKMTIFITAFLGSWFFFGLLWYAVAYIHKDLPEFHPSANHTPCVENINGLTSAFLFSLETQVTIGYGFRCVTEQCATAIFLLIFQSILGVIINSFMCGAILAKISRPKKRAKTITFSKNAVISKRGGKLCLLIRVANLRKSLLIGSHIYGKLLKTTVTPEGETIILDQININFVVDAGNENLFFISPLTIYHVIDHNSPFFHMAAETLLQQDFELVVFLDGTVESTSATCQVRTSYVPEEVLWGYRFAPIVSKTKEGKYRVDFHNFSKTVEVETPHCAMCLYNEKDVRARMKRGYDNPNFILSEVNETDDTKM
KCC2 secondary – KCC2 modulators in sodium-free buffer, confirmation, cell-based, HEK293 KCC2, thallium flux, secondary assay | shares compounds with Cl transport mod | FluoZin2 fluorescence; active compounds read high | normalised thallium flux (F/F0 slope) at 10 µM | hit rate 15% among 3,700 | AID 1713, 2009;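 active = thallium flux slope above the same plate's solvent-only control mean plus 3 SD; inconclusive = the two replicate wells disagree; inactive = no significant difference from solvent-only control wells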
KCC2 bumet counter – thallium flux persisting under bumetanide in KCC2 cells, confirmation, counter-screen for KCC2 modulator project, cell-based, HEK293 KCC2, FluoZin2, secondary assay 3; normalized thallium flux at 10 µM; shares compounds with Cl transport mod; AID 1714, 2009; hit rate 49% among 3,700; HEK293-KCC2 + bumetanide/ouabain; active compounds read high;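 active = thallium entry rate above the same plate's blocked-transporter control wells by more than 3 SD; inconclusive = the two repeat wells disagree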;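 note: raw slope of fluorescence over initial fluorescence between 10 and 20 s after thallium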
KCC2 secondary2 – KCC2 modulators without ouabain present, confirmation, cell-based, HEK293 KCC2, thallium flux, FluoZin2, secondary assay 2; shares compounds with Cl transport mod; thallium flux FluoZin2 fluorescence; actives lie on both sides; F/F0 rise rate, 10–20 s post-thallium; normalized thallium flux at 10 µM; hit rate 23% among 3,700; AID 1715, 2009;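 active = thallium flux slope more than 3 SD above or below the plate's solvent-only control mean, mostly below; inconclusive = the two repeat wells disagreed; inactive = no significant shift from solvent-only controls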;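 note: raw slope with 0.1% DMSO as baseline and bumetanide as block control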
HEK293 Tl flux – thallium flux modulation in parental HEK cells, confirmation, counter-screen for KCC2 modulator project, cell-based, counterscreen 1; hit rate 46% among 3,700; shares compounds with Cl transport mod; HEK293 parental cells, thallium flux FluoZin2, ouabain; baseline-ratio fluorescence slope, 10–20 s after thallium; AID 1716, 2009; thallium flux rate (normalised fluorescence) at 10 µM;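 active = thallium flux rate significantly above the same plate's solvent-only control wells, beyond their mean plus 3 SD; inconclusive = the two replicate wells gave conflicting results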
KCC2 retest ouab – KCC2 inhibitors and activators, ouabain retest, confirmation, HEK-KCC2 cells | shares compounds with Cl transport mod | HEK293-KCC2, thallium flux FluoZin2 fluorescence; bidirectional: low = inhibitor, high = activator | raw Tl+ flux slope (below DMSO = inhibition, above = activation) at 10 µM | hit rate 48% among 3,700 | AID 1717, 2009;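 active = thallium flux slope beyond 3 SD from same-plate DMSO control mean in most replicates, usually higher, sometimes lower; inconclusive = repeat tests gave conflicting results; inactive = no significant difference from controls in most replicates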;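 note: slope of initial-normalized fluorescence between seconds 10 and 20 after thallium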
HEK293 Tl flux2 – native HEK Tl+ uptake effects, second counter-screen – HEK cells, counterscreen 2, counter-screen for KCC2 modulator project, confirmation. HEK293 parental, thallium flux FluoZin-2 fluorescence slope. hit rate 33% among 3,700. AID 1718, 2009. thallium flux slope at 10 µM. shares compounds with Cl transport mod;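 active = thallium flux slope above the same plate's solvent-control mean plus 3 SD in both duplicate wells; inconclusive = duplicate wells that disagreed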;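 note: run without ouabain in cells lacking the KCC2 cotransporter; slope of fluorescence scaled to its starting value between 10 and 20 s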
* = called active by the depositor.

Screening O=C1OCCC1Sc1ncnc2sc3c(c12)CCC3 (centres undefined) returned Arbovirus inh 1.4, Cl transport mod 3.34*, HSV augment inactive, Measles CPE 14.8, ROMK mod 0.00896, KCC2 secondary 0.00549, KCC2 bumet counter 0.0241*, KCC2 secondary2 inconclusive, HEK293 Tl flux 0.018*, KCC2 retest ouab inconclusive and HEK293 Tl flux2 0.0178*.
CCOC(=O)c1ccccc1NC(=O)CSc1nc(N)cc(=O)[nH]1 was read as Cl transport mod -0.461 and HSV augment inactive.
Screening FC(F)(F)c1cccc(NC(=S)NCCN2CCOCC2)c1 returned Arbovirus inh -2.1, Cl transport mod 0.791, HSV augment inactive and Measles CPE 31.5.
Cc1ccc(-n2c(C)n[nH]c2=S)cc1C was read as Arbovirus inh -2.1, Cl transport mod -0.644, HSV augment inactive and Measles CPE 3.0.
Screening CCOc1cc(CNn2nnnc2N)cc(Cl)c1OCC(=O)NC(C)(C)C returned Arbovirus inh 0.7, Cl transport mod -0.0286, HSV augment inactive, Measles CPE 6.2, KCC2 secondary 0.00595, KCC2 bumet counter 0.00422, KCC2 secondary2 0.0292, HEK293 Tl flux 0.00771, KCC2 retest ouab 0.0174 and HEK293 Tl flux2 0.00999.
Screening C=CCn1c(O)c(N=NC(=S)Nc2ccccc2F)c2ccccc21 returned Arbovirus inh -8.6, Cl transport mod 107*, HSV augment inactive, ROMK mod 0.548, KCC2 secondary 0.0364*, KCC2 bumet counter 0.136*, KCC2 secondary2 0.0503*, HEK293 Tl flux inconclusive, KCC2 retest ouab 0.0888* and HEK293 Tl flux2 0.0277*.
For CCn1nc(NC(=O)c2ccccn2)c2cc3cc(C)ccc3nc21 the results were Arbovirus inh -1.1, Cl transport mod 7.32*, HSV augment inactive, Measles CPE 10.3, KCC2 secondary 0.0056, KCC2 bumet counter 0.00362, KCC2 secondary2 0.0262, HEK293 Tl flux 0.00731, KCC2 retest ouab 0.0179 and HEK293 Tl flux2 inconclusive.
Nc1nc(SCC(=O)N2N=C3/C(=C/c4ccco4)CCCC3C2c2ccco2)n[nH]1 (centres undefined) was read as Arbovirus inh 9.1, Cl transport mod 0.00476, HSV augment inactive, Measles CPE 6.9 and ROMK mod -2.02.
For COc1ccc(CC(=O)Nc2ccc(S(=O)(=O)Nc3nc(C)cc(C)n3)cc2)cc1 the results were Arbovirus inh 12.7, Cl transport mod -5.89*, HSV augment inactive, Measles CPE 7.3, ROMK mod -0.137, KCC2 secondary 0.00898, KCC2 bumet counter 0.009*, KCC2 secondary2 0.0328, HEK293 Tl flux 0.0077, KCC2 retest ouab 0.022 and HEK293 Tl flux2 0.0107.
`COc1ccc(/C=C/C(=O)Nc2cc(S(=O)(=O)N3CCOCC3)ccc2C)cc1OC` gave Arbovirus inh -10.5, Cl transport mod 0.227, HSV augment inactive and ROMK mod -0.464.
For Clc1ccc(-n2nnnc2-c2ccno2)cc1 the results were Cl transport mod 0.386 and HSV augment inactive.
Screening O=C(NNC(=O)c1cccs1)c1ccco1 returned Arbovirus inh 0.8, Cl transport mod 0.233, HSV augment inactive and ROMK mod 1.06.
O=C(CSCc1ccc([N+](=O)[O-])cc1)Nc1ccccc1C(=O)O was read as Arbovirus inh -1.0, Cl transport mod -1.34, HSV augment inactive and ROMK mod 0.717.
Screening O=C(NC(=S)N(CCO)Cc1ccccc1)c1cc(Br)ccc1Cl returned Arbovirus inh 1.7, Cl transport mod 10.3*, HSV augment inactive, ROMK mod 0.395, KCC2 secondary 0.0152*, KCC2 bumet counter 0.0393*, KCC2 secondary2 0.0333, HEK293 Tl flux inconclusive, KCC2 retest ouab 0.0328* and HEK293 Tl flux2 0.0123.
For COC(=O)C1CCN(S(=O)(=O)c2cn(C)c(=O)n(C)c2=O)CC1 the results were Arbovirus inh 4.7, Cl transport mod -3.42*, HSV augment inactive, Measles CPE 1.5, KCC2 secondary 0.00879, KCC2 bumet counter inconclusive, KCC2 secondary2 0.0323, HEK293 Tl flux 0.00772, KCC2 retest ouab 0.0214 and HEK293 Tl flux2 0.0112.
`S=C(N/N=C/c1cccc2ccccc12)Nc1cccc(Cl)c1` gave Cl transport mod 3.38*, HSV augment inactive, ROMK mod 0.705, KCC2 secondary 0.00886, KCC2 bumet counter 0.00694, KCC2 secondary2 0.0289, HEK293 Tl flux 0.0116*, KCC2 retest ouab 0.0294* and HEK293 Tl flux2 0.0103.
Screening CC(C)(C)/C(O)=C/c1nc2ccccc2[nH]c1=O returned Arbovirus inh -3.9, Cl transport mod 0.471, HSV augment inactive and Measles CPE 8.6.
COC(=O)CCN(C(=O)c1ccc(OC(C)=O)cc1)c1ccccn1 was read as Arbovirus inh 1.5, Cl transport mod -3.81*, HSV augment inactive, Measles CPE 6.0, KCC2 secondary 0.0161, KCC2 bumet counter 0.00503, KCC2 secondary2 0.0269, HEK293 Tl flux 0.00763, KCC2 retest ouab 0.0156 and HEK293 Tl flux2 0.0113.

Bioassay records (PubChem BioAssay)
